Sampled rows, rich in hits. Any-hit rate of the full collection: about 2.3%.
S1P1 ag: activates the human S1P1 receptor. P21453. S1P1 agonist cell-based reporter assay. activation, % at 4.5 µM. 1.5% of 16,000 active. AID 1044; in the data active = activation above about 80%
TLR4-MyD88 inh: blocks binding of human TLR4 to MyD88; Cell-based TLR4-MyD88 binding inhibition assay; 0.06% of 16,000 active; inhibition, % at 10 µM; in the data active = inhibition above about 45%
rat GALR2 agon: agonists of rat galanin receptor 2 (GALR2). O08726. cell-based GALR2 agonist screen. activation, % at 10 µM. 0.5% of 16,000 active. AID 833; in the data active = activation above about 15%
Target sequence (O08726 whole entry, looked up): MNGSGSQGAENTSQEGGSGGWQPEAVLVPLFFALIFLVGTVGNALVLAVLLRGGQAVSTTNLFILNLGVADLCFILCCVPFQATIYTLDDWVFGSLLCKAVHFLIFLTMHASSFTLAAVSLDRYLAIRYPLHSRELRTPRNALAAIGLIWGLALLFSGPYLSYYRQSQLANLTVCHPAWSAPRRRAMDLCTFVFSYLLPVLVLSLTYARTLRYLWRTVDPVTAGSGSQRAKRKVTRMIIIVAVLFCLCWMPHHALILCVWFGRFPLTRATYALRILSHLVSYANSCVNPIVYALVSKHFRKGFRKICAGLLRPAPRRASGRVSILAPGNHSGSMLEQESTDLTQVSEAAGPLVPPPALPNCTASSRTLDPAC
* marks the source's active call; other numbers are inactive results; . = not tested or not shown.

SMILES | S1P1 ag | TLR4-MyD88 inh | rat GALR2 agon
COc1cc(C=N/C(C#N)=C(/C#N)NCC(C)(C)C)cc(Br)c1O | -25 | -17 | -1
O=S(=O)(c1c(Cl)sc(Cl)c1Br)N1CCOCC1 | 7 | -3 | -4
CCOC(=O)c1sc(-c2ncc(C(F)(F)F)cc2OCC)nc1C | 4 | 3 | -2
O=C(Cn1nnc(-c2cccc(C(F)(F)F)c2)n1)Nc1cccnc1 | -4 | -1 | -5
CCOc1ccccc1/C=N/NC(=O)N/N=C/c1ccccc1OCC | -28 | 4 | -7
CN(C(=O)c1ccc(OCC(F)(F)F)c(C#N)c1OCC(F)(F)F)c1ccc(Cl)cc1 | -1 | -3 | -4
C/C(=N\NC(=S)NC(C)(C)C)c1sc(-c2ncc(C(F)(F)F)cc2Cl)nc1C | -23 | -2 | 19*
N/C(CSc1cccs1)=N\O | 6 | . | -4
O=[N+]([O-])c1cc(C(F)(F)F)cc([N+](=O)[O-])c1O/N=C1\CSCc2ccccc21 | 16 | -2 | 40*
O=C(Nc1ccc(OC(F)(F)F)cc1)Nc1csc2ccccc12 | 55 | 3 | -10
Fc1cc(Br)c(F)cc1Br | -8 | -3 | -6
N#C/C(=C\N1CCc2ccccc2C1)C(=O)c1cccs1 | 12 | -1 | 3
Cc1ccc(COc2ncnc3cc(Cl)ccc23)cc1 | -16 | . | 46*
N/C(=N\NC(=O)Nc1ccc(OC(F)(F)F)cc1)c1cnccn1 | -31 | 0 | -4
O=S(=O)(Nc1ccc(Cl)cc1)c1ccc(-c2cc(C(F)(F)F)on2)s1 | 25 | -4 | -1
O=[N+]([O-])c1cc(C(F)(F)F)cc([N+](=O)[O-])c1N1CCSCC1 | 99* | 6 | -5
FC(F)(F)c1cc(-c2cccs2)nc2cc(-c3cccs3)nn12 | -3 | -2 | 30*
CCOC(=O)c1ccc(NC(=O)CSc2ccccn2)cc1 | 0 | 2 | -3
Cc1cc(C(=O)Nc2nc3ccc(Cl)cc3s2)nn1C | 103* | 10 | -4
CCn1c2ccccc2c2cc(N3C(=O)C=CC3=O)ccc21 | 110* | 19 | -9
O=C(Nc1ccccc1)OCc1cc(-c2ccccc2)c(C(F)(F)F)s1 | 94* | 2 | -10
Cc1nc(C(=O)NCC(=O)c2cccc(Cl)c2)c(C(F)(F)F)o1 | 92* | -2 | -1
S=C(N/N=C/c1ccco1)NC1CC2CCC1C2 (centres undefined) | -27 | -2 | -1
CSC(=NC#N)N1CCN(c2c([N+](=O)[O-])cc(C(F)(F)F)cc2[N+](=O)[O-])CC1 | 6 | -3 | -9
COC(=O)c1sccc1Oc1ccc(C(F)(F)F)cc1NC(=O)Nc1cc(C)cc(C)c1 | 12 | -3 | -12
SMILES | S1P1 ag | TLR4-MyD88 inh | rat GALR2 agon
CC(=O)Nc1ccccc1-c1nnc(-c2ccc(C(C)(C)C)cc2)o1 | 104* | 0 | -9
CC(C)(C)c1csc(CS(=O)(=O)c2cccs2)n1 | -4 | 9 | -6
Cn1nc(C(C)(C)C)cc1C(=O)NCc1ccc2c(c1)OCO2 | 84* | 3 | 0
CCN1CCCC1CNC(=O)NC(=O)c1ccc([N+](=O)[O-])cc1 (centres undefined) | 85* | 9 | -4
FC(F)(F)Oc1ccc(-c2noc(-c3ccno3)n2)cc1 | 91* | -1 | -6
C/C(=N\Nc1ccccc1)c1cc2cc(Br)ccc2oc1=O | -2 | 10 | 7
CCOC(=O)C(=CNc1ccccc1-c1nnc(-c2ccc(Cl)cc2)o1)C(=O)OCC | -17 | -3 | -11
Oc1c(Cl)cc(Cl)cc1/C=N/NC(=S)NC1CC2CCC1C2 (centres undefined) | -71 | -101 | 51*
CN(C)S(=O)(=O)Oc1ccc(-c2noc(C3CCC3)n2)cc1 | 17 | 0 | -6
Cc1c(S(=O)(=O)c2ccc(Cl)cc2)csc1C(=O)Nc1ccc(F)cc1F | 1 | -9 | 22*
N#Cc1nc(=O)n(-c2ccc(OC(F)(F)F)cc2)c(N)c1N=Cc1ccc(C(F)(F)F)cc1 | 106* | -3 | -8
FC(F)(F)c1cc(-c2ccc(Cl)cc2)nc2cc(-c3ccccc3)nn12 | 14 | 8 | 14
Cc1c(C(=O)Oc2cccc(C(F)(F)F)c2)n(C)oc1=O | -6 | -4 | 56*
O=C1/C(=C/c2cccs2)CN(Cc2ccccc2)C/C1=C\c1cccs1 | -19 | 3 | -12
S=C(Nc1ccc2ccccc2c1)Nc1cc(Cl)c(Cl)cc1Cl | 0 | 3 | -1
CCOC(=O)/C(C#N)=C/c1ccc(OC)c(OC)c1 | -4 | -12 | -2
CCCc1c(C(=O)Nc2ncn[nH]2)cnn1-c1ccccc1 | 14 | -1 | -1
O=C(c1cccs1)N1CCc2ccccc2C1 | -2 | 3 | 34*
O=C(NCc1ccc(Cl)cc1Cl)c1ccc2nnsc2c1 | 16 | 7 | -11
Cc1nc(CO/N=C(/N)c2ccc(C(F)(F)F)cc2)cs1 | -6 | -2 | -3
Cc1c(S(=O)(=O)c2ccc(Cl)cc2)csc1C(=O)Nc1ccc2c(c1)COCO2 | 35 | -2 | -1
O=C(Nc1ccc(C(F)(F)F)cc1Cl)c1ccc(F)cc1 | 9 | 2 | -6
N#CC1(NC2CCCCC2)CCCCC1 | 0 | 0 | -4
CC(C)N(Cc1ccccc1)S(=O)(=O)c1ccc2c(c1)CCO2 | 15 | -1 | -8
N#Cc1cccc(C(=O)Cc2cccc(Cl)c2)c1 | -1 | 5 | -2
SMILES | S1P1 ag | TLR4-MyD88 inh | rat GALR2 agon
Cc1ccc(NC(=S)N2CCCN(c3ncccc3[N+](=O)[O-])CC2)cc1Cl | 14 | -5 | -2
CCOC(=O)c1cnn(C(=O)c2cnn(-c3ccc([N+](=O)[O-])cc3)c2C(F)(F)F)c1C(F)(F)F | 52 | 12 | -3
CC(C)(C)c1ccc(/C(N)=N/OC(=O)CCOc2ccc(F)cc2)cc1 | -21 | 0 | -8
COc1ccc2nonc2c1 | -2 | 15 | 139*
O=S(=O)(CC1CC1(Cl)Cl)c1ccccc1 (centres undefined) | -6 | 12 | -5
O=[N+]([O-])c1ccccc1SCc1csc2ccccc12 | 98* | -9 | -6
NC(=O)CNC(=O)c1cccc(Cl)c1 | -22 | -6 | -7
Cc1nnsc1C(=O)Nc1ccccc1SCc1noc(-c2cccs2)n1 | -6 | -12 | -8
N#CC(CO)Cc1cc([N+](=O)[O-])ccc1N1CCOCC1 (centres undefined) | 3 | -4 | -8
Cc1ccc2c(C(=O)O)cc(-c3ccccc3)nc2c1 | -2 | -4 | 0
CCCc1c(C(=O)Nc2ccc3ccccc3n2)cnn1-c1ccccc1 | 96* | 1 | -6
O=C1CCC2=C(CCCC2)N1c1ccccc1 | 2 | 45* | -8
Cc1c(-c2nc(-c3ccc(C(C)(C)C)cc3)no2)n(C)oc1=O | 95* | 2 | -3
C/C(=N\NC(N)=O)c1cccs1 | -17 | -8 | -1
Cc1c(-c2nc(-c3ccc([N+](=O)[O-])o3)no2)n(C)oc1=O | -11 | 2 | -11
N#C/C(=C\c1ccc(C#Cc2ccccc2)s1)C(=O)c1ccco1 | 13 | 5 | 16*
Cc1cc(NC(=O)CN2CCOCC2)n(-c2ccccc2)n1 | 9 | -7 | 137*
Cc1ccsc1/C=C/C(=O)O/N=C(\N)c1ccc(C(F)(F)F)cc1 | 100* | . | -5
Cc1cc(-c2noc(-c3ccccc3)n2)no1 | -7 | 4 | -3
O=C(O)Cc1csc2ccccc12 | 2 | -5 | -6
O=S(=O)(CS(=O)(=O)Oc1ccc(Cl)cc1)Oc1ccc(Cl)cc1 | 40 | 4 | -4

High-throughput results (PubChem)
